An excerpt weighted towards active compounds, which were near 13% of everything screened.
HADH2 inh: HADH2 (human) dehydrogenase inhibition; recombinant HADH2, NADH fluorescence, beta-hydroxybutyryl-CoA; Potency, µM (titrated, usually from 57.1 µM), inactives show top-dose activity change, negative = inhibition, most hits filed as inhibitors; 3.4% of 73,000 active; note: potency is the fitted concentration of half-maximal effect; % is set by controls: 0 for no effect and ±100 for the full control effect; nearly all actives have a fitted effect of over 60% in size
Target sequence (Q99714 whole entry, looked up, one chain of several): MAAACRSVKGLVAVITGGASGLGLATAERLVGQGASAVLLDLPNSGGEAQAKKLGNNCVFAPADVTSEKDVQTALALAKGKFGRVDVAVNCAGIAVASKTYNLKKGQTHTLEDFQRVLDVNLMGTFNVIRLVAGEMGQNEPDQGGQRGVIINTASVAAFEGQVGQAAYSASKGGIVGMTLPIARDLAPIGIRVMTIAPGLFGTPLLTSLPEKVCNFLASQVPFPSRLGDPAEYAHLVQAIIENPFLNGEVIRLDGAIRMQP
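E. coli-expressed His-tagged HADH2 tested at 20 nM in alkaline Tris buffer (pH 9.0); oxidation of 90 uM beta-hydroxybutyryl-CoA with 1 mM NAD+ tracked fluorimetrically for 4 min.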
4MU fluor: compounds fluorescent in 4-MU spectral region. compound autofluorescence, 340/450 nm, 4-MU equivalents; hits give high values. max dye-equivalent concentration, M. 11% of 59,000 active; in the data active = max dye-equivalent concentration above about 10 nM; inconclusive = mostly about 1.1 nM to 9.6 nM
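Intrinsic fluorescence at 340/450 nm (ex/em) was read after 15 min at room temperature in pH 8.0, 100 mM Tris. Each compound concentration expressed as 4-MU-equivalent concentration from a six-point 4-MU standard series on each plate.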
AID923: qHTS Assay for Allosteric/Competitive Inhibitors of Caspase-1: Spectroscopic Profiling in AFC Spectral Region | compound fluorescence, AFC spectral region (405/520 nm) | Potency, µM (series often up to 57.5 µM), inactives show top-dose fluorescence increase, usual class: activators | 1.1% of 75,000 active; note: potency is the fitted concentration of half-maximal effect; 0% is about no effect
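Compound autofluorescence profiled at 405 nm ex/520 nm em during kinetic caspase 1 run (50 nM enzyme, 5 uM Ac-WEHD-AFC, HEPES pH 7.5, 10 mM DTT). Titration up to 57 uM; baseline from regression intercept, normalized to AFC standard curve.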
HSD17B inhib: inhibitors of human HSD17B10 dehydrogenase; Potency, µM (highest dose often 57.1 µM), without a hit: at the highest dose activity change, negative = inhibition, hits mostly inhibitors; recombinant HSD17B10, NADH fluorescence kinetic; 7.6% of 75,000 active;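 note: the protocol describes HADH2 (HSD17B10) and not the HSD17B4 of the title; potency is the fitted concentration of half-maximal effect; % is set by controls: 0 for no effect and ±100 for the full control effect; nearly all actives have a fitted effect of over 70% in size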
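Enzyme plus compound, 15 min room temperature; substrate mix added (NAD+ 1 mM, beta-hydroxybutyryl-CoA 90 uM final); plates read kinetically for NADH fluorescence. HADH2 was His-tagged, E. coli-derived, 20 nM.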
A350 fluor: compound fluoresces in the Alexa 350 spectral region; Compound autofluorescence, 340/450 nm, Alexa 350 dye-equivalents; hits give high values; 11% of 59,000 active; max dye-equivalent concentration, M; AID 590; in the data active = max dye-equivalent concentration above about 10 nM; inconclusive = mostly about 1.1 nM to 9.6 nM
Starred values were filed as active, the others as inactive; [ ] = another dose, or the depositor's remark. Unless noted, calls come from the whole dose curve; as a rule, active = well fitted curve in the direction sought with a large enough effect; inconclusive = small, poorly fitted or top-dose-only effect, or another doubt; inactive = no such curve, though single readings can be large; an effect the other way counts as inactive or inconclusive.

`COc1ccc(CCNc2oc(COc3ccccc3F)nc2C#N)cc1OC` gave HADH2 inh 19%, 4MU fluor inactive, AID923 3%, HSD17B inhib -7% and A350 fluor inactive.
Cc1noc(C)c1C(=O)N1CCC[C@@]2(CCN(C(=O)Nc3cccc(C#N)c3)C2)C1 was read as HADH2 inh 6%, 4MU fluor inactive, AID923 13%, HSD17B inhib -2% and A350 fluor inactive.
`O=C1CC(c2ccc(F)cc2)Cc2nc(N3CCOCC3)ncc21` (configuration not stated) gave HADH2 inh 7%, 4MU fluor inactive, AID923 -1%, HSD17B inhib -2% and A350 fluor inconclusive.
`Cc1ccc(C)n1-c1ccc(N2CCOCC2)nc1` gave HADH2 inh 32µM*, 4MU fluor 5.2e-08M*, AID923 2%, HSD17B inhib 25µM* and A350 fluor 5.1e-08M*.
Screening O=C(O)CCC/C=C\C[C@H]1[C@@H](/C=C\[C@@H](O)C2Cc3ccccc3C2)[C@H](F)C[C@H]1O returned HADH2 inh -10%, 4MU fluor inconclusive and A350 fluor inconclusive.
Screening CCCn1c(=O)c2ccccc2n2c(SCc3nc4ccccc4s3)nnc12 returned HADH2 inh 4%, 4MU fluor inactive, AID923 0%, HSD17B inhib 25µM* and A350 fluor inconclusive.
Screening CC(C)OC(=O)c1c(N)sc2c1CCCC2 returned HADH2 inh 7.9µM*, 4MU fluor inactive, AID923 -1%, HSD17B inhib -14% and A350 fluor inactive.
For COCc1[nH]nc2c1C1(C(=O)Nc3ccc(F)cc31)C(C#N)=C(N)O2 (configuration not stated) the results were HADH2 inh 2%, 4MU fluor inactive, AID923 3%, HSD17B inhib -4% and A350 fluor inconclusive.
`CC1=CC(=O)CC(C)(C)[C@@]1(O)/C=C\C(C)=C\C(=O)O` gave HADH2 inh 3%, 4MU fluor inactive and A350 fluor inactive.
N#Cc1c(N)sc(=S)c2c1CCCC2 was read as HADH2 inh 8%, 4MU fluor inconclusive, AID923 15%, HSD17B inhib 25µM* and A350 fluor 1.4e-08M*.
Screening Cc1nc2ccccc2nc1-c1ccc(N=[N+]([O-])c2ccc(-c3nc4ccccc4nc3C)cc2)cc1 returned HADH2 inh 6%[11.4 µM], 4MU fluor inactive, AID923 1%[11.5 µM], HSD17B inhib 6%[11.4 µM] and A350 fluor inactive.
N#Cc1c(NC(=O)c2nc3ncccn3n2)sc2c1CCCCC2 was read as HADH2 inh inconclusive, 4MU fluor 2.4e-08M*, AID923 0%, HSD17B inhib -27% and A350 fluor 1.8e-08M*.
Screening Cc1nn2cnc3sc4c(c3c2nc1=O)CCCC4 returned 4MU fluor inactive and A350 fluor inconclusive.
For COc1ccc(C2C(C(=O)Nc3cc(C)on3)c3ccccc3C(=O)N2C)cc1OC (configuration not stated) the results were HADH2 inh 26%, 4MU fluor 1e-07M*, AID923 1%, HSD17B inhib 25µM* and A350 fluor 1.3e-07M*.
For CCCOC(=O)C1=C(C)NC2=C(C(=O)CCC2)C1c1ccc(N(C)C)cc1 (configuration not stated) the results were HADH2 inh 1%, 4MU fluor 2.8e-08M*, AID923 4%, HSD17B inhib 2% and A350 fluor 2.6e-08M*.
`CC(CCC(=O)O)C1CCC2C3CC[C@H]4CC(O)CC[C@@]4(C)C3C=C[C@]12C` (some centres not stated) gave AID923 -3% and HSD17B inhib -3%.
COCCn1c(=O)[nH]c2cc(C(=O)NCCN3CCN(c4ccccc4F)CC3)ccc2c1=O was read as HADH2 inh inconclusive, 4MU fluor 2.8e-08M*, AID923 2%, HSD17B inhib 32µM* and A350 fluor 2.5e-08M*.
Screening O=C1C[C@H]2C(=O)[C@@H]1[C@@H](C(=O)O)[C@H]2C(=O)O returned HADH2 inh 9%[11.4 µM], 4MU fluor inactive, AID923 -2%[11.5 µM], HSD17B inhib -2%[11.4 µM] and A350 fluor inactive.
`Cc1ccc2c(c1)c(C)c(C)n2CC(O)Cn1nc(C)c(Br)c1C` (configuration not stated) gave HADH2 inh inconclusive, 4MU fluor 2.9e-08M*, AID923 -2%, HSD17B inhib inconclusive and A350 fluor 3e-08M*.
For O=c1oc2ccccc2n1CSc1nc2ccccc2s1 the results were HADH2 inh -6%, 4MU fluor 1.5e-08M*, AID923 -1%, HSD17B inhib 10% and A350 fluor inconclusive.
`COc1ccc2ccccc2c1C1CC(=O)N2CN(C3CCCCC3)CSC2=C1C#N` (configuration not stated) gave HADH2 inh 1.6µM*, AID923 -2% and HSD17B inhib 16µM*.
`CCC/C=C(\CCC)C(NS(=O)(=O)c1cccc2cccnc12)c1ccc(C(=O)OC)cc1` (configuration not stated) gave HADH2 inh -3%, AID923 0% and HSD17B inhib 2%.
CC1OC(Nc2cccc3ccccc23)C(O)C(O)C1O (configuration not stated) was read as HADH2 inh 25µM*, AID923 -2% and HSD17B inhib 32µM*.
Screening COCCn1c(=O)cnc2cnc(Oc3ccc(OC)cc3)nc21 returned HADH2 inh -3%, 4MU fluor inactive, AID923 3%, HSD17B inhib 3% and A350 fluor inactive.
CC(C)CC(C(=O)NCc1ccccn1)N1C(=O)c2ccccc2C1=O (configuration not stated) was read as HADH2 inh 6%, 4MU fluor 1.1e-08M*, AID923 0%, HSD17B inhib -3% and A350 fluor inconclusive.
COC(=O)C1(C)Nc2ccccc2C(=O)N1c1ccccc1C (configuration not stated) was read as HADH2 inh inconclusive, AID923 3% and HSD17B inhib 32µM*.
For COc1ccc2[nH]c(=O)c(CN(Cc3ccc4c(c3)OCO4)C(C)=O)cc2c1 the results were HADH2 inh -4%, 4MU fluor 6.3e-08M*, AID923 0%, HSD17B inhib inconclusive and A350 fluor 8.3e-08M*.
CC(C)NC[C@H]1CCc2cc(CO)c([N+](=O)[O-])cc2N1 was read as HADH2 inh 0%[25.6 µM], 4MU fluor inactive, AID923 0%[25.7 µM], HSD17B inhib -6%[25.6 µM] and A350 fluor inactive.
COc1ccc(C2(C(=O)Nc3ccc(C(=O)O)cc3)CCOCC2)cc1 was read as HADH2 inh -41%, 4MU fluor 2e-08M*, AID923 2%, HSD17B inhib 6% and A350 fluor 1.8e-08M*.
Cn1c(SCc2nc3ccccc3s2)nnc1-c1cccs1 was read as HADH2 inh inconclusive, 4MU fluor 6.7e-08M*, AID923 -1%, HSD17B inhib -11% and A350 fluor 5.7e-08M*.
`N#Cc1nc(-c2ccc(OCc3ccc(Cl)cc3)cc2)oc1N1CCOCC1` gave HADH2 inh inconclusive, 4MU fluor inactive, AID923 0%, HSD17B inhib 1% and A350 fluor inactive.

Bioassay records (PubChem BioAssay)
